Compound activity deposited in PubChem BioAssay by several laboratories.
LANA-H2A inh – blocks KSHV LANA binding to histone H2A/H2B; Q9QR71; cell-free LANA-H2A/H2B peptide, fluorescence polarization; inhibition, % (concentration not given with the values); 320,000 compounds, 0.6% hits; AID 2629; in the data active = inhibition mostly above about 10%, no sharp cut-off; inactive = mostly below about 6.7%
RTF Ca sens inh – cardiac RTF calcium desensitization. AID 493244. 340,000 compounds, 0.12% hits. P19429+P45379. IANBD-labeled cardiac RTF, Ca2+ fluorescence. inhibition, % at 7.15 µM;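 active = inhibition above the mean inhibition of all tested compounds plus 3 SD, cut at about 17% in these data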;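 note: assay run at fixed EC70 calcium of 1.6 mM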
Keap1-Nrf2 PPI – disrupts human Keap1 binding to Nrf2 peptide; 340,000 compounds, 0.15% hits; inhibition, % at 9.4 µM; Keap1 Kelch-Nrf2 peptide fluorescence polarization, 1536-well; Q14145; in the data active = inhibition above about 12%;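 note: human Keap1 Kelch domain with fluorescein labeled Nrf2 9mer peptide probe; 0% = neutral control wells and 100% = peptide positive control; higher means more block of Keap1 binding to Nrf2 peptide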
Target sequence (Q14145 whole entry, looked up, the tested form may be a part): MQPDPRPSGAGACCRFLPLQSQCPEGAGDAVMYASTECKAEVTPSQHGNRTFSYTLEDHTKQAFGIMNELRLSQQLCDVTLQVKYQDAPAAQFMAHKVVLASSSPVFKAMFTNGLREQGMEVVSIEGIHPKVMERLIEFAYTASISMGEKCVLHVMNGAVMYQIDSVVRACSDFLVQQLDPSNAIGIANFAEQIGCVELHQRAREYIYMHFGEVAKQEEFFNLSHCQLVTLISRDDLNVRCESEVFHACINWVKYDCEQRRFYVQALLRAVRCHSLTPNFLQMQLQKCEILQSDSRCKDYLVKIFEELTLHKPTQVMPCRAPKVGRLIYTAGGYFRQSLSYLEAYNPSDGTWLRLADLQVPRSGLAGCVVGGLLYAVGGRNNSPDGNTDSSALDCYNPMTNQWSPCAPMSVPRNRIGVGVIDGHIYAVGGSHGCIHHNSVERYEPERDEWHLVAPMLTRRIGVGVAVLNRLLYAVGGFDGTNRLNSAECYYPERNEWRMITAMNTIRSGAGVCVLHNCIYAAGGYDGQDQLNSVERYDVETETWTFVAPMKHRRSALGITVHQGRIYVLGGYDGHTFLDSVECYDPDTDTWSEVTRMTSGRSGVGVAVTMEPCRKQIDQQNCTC
LANA DNA inh – blocks KSHV LANA C-terminal domain binding to DNA; MBP-C-LANA/FAM-LBS DNA binding, fluorescence polarization; inhibition, % at 9 µM; 340,000 compounds, 0.078% hits; AID 504423;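 active = highest replicate inhibition at or above 60% at 9 µM, even if other replicates fall short; inactive = all replicates below 60% inhibition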;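 note: 0% = neutral control wells and 100% = 4 µM acridine orange control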
RTF Ca sens act – increases calcium sensitivity of human cardiac regulated thin filaments | IANBD-labeled TnC RTF fluorescence at EC20 calcium; 0% EC20 calcium, 100% full calcium | AID 493008 | P19429+P45379 | 340,000 compounds, 0.24% hits | activation, % at 7.2 µM;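 active = activation above the mean over all tested compounds plus 3 SD, cut at about 30% in these data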;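 note: rise in fluorescence read as greater calcium sensitivity of cardiac thin filaments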
The depositor's hits bear a star; i = inactive; . = no result given; + = active, no number. Shown are actives, neighbours in structure and some others; about 0.98% of the full set was active somewhere.

SMILES	LANA-H2A inh	RTF Ca sens inh	Keap1-Nrf2 PPI	LANA DNA inh	RTF Ca sens act
CCOC(=O)c1sc(NS(=O)(=O)c2ccccc2)nc1C	0	-4	-1	2	7
O=C1C2C3C=CC(C3)C2C(=O)N1Nc1ccc([N+](=O)[O-])cc1[N+](=O)[O-] (stereo not given)	16*	-11	-1	1	3
CCOC(=O)Cn1cc(C=O)c2ccccc21	-2	-1	-5	0	-1
Cc1cccc(C)c1OC(=O)c1ccccc1	.	2	-1	-1	-6
COc1ccc(Nc2nc(C(=O)N3CCc4ccccc4C3)cs2)cc1	19*	-7	-5	0	0
CCCC(=O)n1nc(-c2ccc(Cl)cc2)nc1SC	12	-7	0	78*	-2
CC(OC(=O)c1c2c(nc3ccccc13)/C(=C\c1ccc3c(c1)OCO3)CCC2)C(=O)Nc1ccc(S(N)(=O)=O)cc1 (stereo not given)	.	i	-3	10	115*
O=C(CNC(=O)c1ccc2c(c1)OCO2)N/N=C/c1cc(Br)ccc1O	-8	-1	-3	1	-4
CCCCc1ccc(N=N/C(C(=O)Nc2ccc(NC(C)=O)cc2OC)=C(/C)O)cc1	47*	-5	-7	0	11
CCOC(=O)[C@H]1[C@H]2COc3ccc(OC)cc3[C@@H]2N2C(=O)c3ccccc3NC(=O)[C@@]12C	1	-11	-4	2	-6
Cc1cc(C(=O)NCCN2CCOCC2)c2ccccc2n1	-2	2	3	1	-6
COc1ccc(/C=N\NC(=O)c2cc(O)c(O)c(O)c2)cc1COc1ccc(C(=O)OCC(C)C)cc1	-3	-7	-11	-1	8
Cc1c(N)cccc1N	123*	-9	-5	0	-2
O=C(NC1CCCC1)C(c1ccccn1)N(C(=O)c1csnn1)c1ccccc1Cl (stereo not given)	-8	14	-3	1	-5
Cc1ccc(NC(=O)C2CC(=O)n3c(nc4ccccc43)N2)cc1C (stereo not given)	16*	-6	-2	0	-2
O=C(NC1CC1)c1ccc(CSCc2ccccc2Cl)o1	1	-4	-3	0	-1
O=C(Cc1ccc(S(=O)(=O)N2CCOCC2)s1)Nc1cc(Cl)ccc1Cl	+	-7	-4	-2	1
CC(C)(C)OC(=O)C[C@H]1C/C=C\C[C@H](CC(=O)N[C@H](CO)Cc2ccccc2)C(=O)N[C@H](Cc2ccccc2)COC1=O	83*	-3	-4	0	-4
CC(=O)c1cccc(NC(=S)NC(=O)c2ccc(C)cc2Cl)c1	36*	-8	0	-1	0
O=C(O)CCNc1cc(N2CCN(C(=O)c3ccco3)CC2)c2noc3c2c1C(=O)c1ccccc1-3	2	-9	-261	-16	139*
COc1ccc(CCN(C)C(=O)CSc2nc3ccccc3c(=O)n2CC2CCCO2)cc1OC (stereo not given)	.	-6	2	-2	4
COC(=O)[C@@]1(Cc2ccc(F)cc2)[C@H]2c3cc(C(=O)N4CCCC4)n(CCc4ccccn4)c3C[C@H]2CN1C(=O)c1ccccc1	18*	.	.	.	.
CCCN(CC(=O)Nc1ccccc1OC)C(=O)CCNC(=O)c1ccccc1OC	41*	0	-4	1	0
Cc1ccc(/C=C2\SC(=S)N(/N=C/c3cc([N+](=O)[O-])ccc3O)C2=O)o1	5	3	9	74*	-3
O=C(CCCN1C(=O)/C(=C/c2ccco2)SC1=S)Nc1ccccc1C(=O)O	3	-3	-3	66*	-5
SMILES	LANA-H2A inh	RTF Ca sens inh	Keap1-Nrf2 PPI	LANA DNA inh	RTF Ca sens act
CC(NC(=O)CN1CCCC1)c1ccccc1 (stereo not given)	-4	-1	-2	-3	-6
C=CCn1c(=O)[nH]c2nc3cc(N=CN(C)C)c(C)cc3nc2c1=O	11	-141	-1	23	131*
CCCCCCOc1ccc(/C=C/C(=O)N2CCOCC2)cc1OC	11*	0	-2	0	-5
O=C(CCN1CCCO1)N1CCCC(N2CCN(c3ccccc3F)CC2)C1 (stereo not given)	-1	-2	-5	0	1
Cc1ccc(/C=C2\Oc3cc(OCC(=O)NN)ccc3C2=O)o1	4	-13	-4	1	1
COCCNC(=S)N1CCN(c2nc(-c3ccc(F)cc3)cs2)CC1	18*	-4	-5	0	0
COc1ccc(OC)c(-c2oc3ccccc3c(=O)c2O)c1	3.4*	-3	1	0	2
COc1ccc(CCN2CC(C(=O)N(C)CC(=O)Nc3ccc(F)c(F)c3F)CC2=O)cc1OC (stereo not given)	.	-2	-1	-1	-3
